Measurements taken from PubChem BioAssay (Tox21).
Results filed as inconclusive are left out. Calls of active or inactive are those of the source. Unless noted, calls come from the whole dose curve; as a rule, active = well fitted cell-killing curve with a large enough effect in the repeat runs; inconclusive = weak or mixed curves, or effect the other way; inactive = flat fitted curve, though single readings scatter.

system: not listed separately; test: qHTS assay to identify small molecule agonists of the TGF-beta/Smad signaling pathway - cell viability counter screen (AID 1346829); settings: SBE-bla HEK293T viability, CellTiter-Glo luminescence, 5 h; series mostly up to 76.8 µM; activity change, negative = cytotoxicity: at the top concentration; note: top concentration of the series differs between compounds; nearly all actives have a fitted effect of over 45% in size
How it was run: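 Compound-treated SBE-bla HEK 293T cells (5 hr, 37 C) were assessed for viability with CellTiter-Glo in parallel with the reporter read.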
% is set by controls: 0 for no effect and ±100 for the full control effect.

Structure (SMILES) | activity change, negative = cytotoxicity
COC(=O)CCCCCCCCC(=O)OC | 2.83% (inactive)
C[N+](C)(C)CC[N+]1(C)Cc2c(Cl)c(Cl)c(Cl)c(Cl)c2C1 | -22.6% [at 35.3 µM] (inactive)
COC(C(=O)O)c1ccccc1 (stereo not given) | -7.99% (inactive)
CCC(C)OC(=O)N1CCCCC1CCO (stereo not given) | -7.71% (inactive)
CC(C=O)Cc1ccc(C(C)C)cc1 (stereo not given) | -15.5% (inactive)
CC(C)CCCC(C)CCCC(C)CCCCC(C)CCCC(C)CCCC(C)C (stereo not given) | 0.693% [at 35.3 µM] (inactive)
NC(=O)CCCCC1CCSS1 (stereo not given) | 8.55% [at 35.3 µM] (inactive)
CC(C)[C@H](N)C(=O)OCCOCn1cnc2c(=O)[nH]c(N)nc21 | -4.19% [at 35.3 µM] (inactive)
c1ccc(CCCc2ccccn2)cc1 | 14.1% (inactive)
CCC(C(=O)NC(N)=O)c1ccccc1 (stereo not given) | 0% (inactive)
O=C1CC2(CCCC2)CC(=O)N1 | -9.73% [at 35.3 µM] (inactive)
CC(C)c1cccc(O)c1 | 4.89% (inactive)
O=C(CCOCCOCCOCCOCCC(=O)Nc1c(I)cc(I)c(C(=O)O)c1I)Nc1c(I)cc(I)c(C(=O)O)c1I | 5.32% [at 35.3 µM] (inactive)
NC(CS)C(=O)O (stereo not given) | 2.32% [at 35.3 µM] (inactive)
CCCCCCCCCCCCI | 1.67% (inactive)
Cc1ccc(N)cc1[N+](=O)[O-] | -12.5% (inactive)
CC(C)(C)OC(=O)N1C[C@@H](F)C[C@H]1C(=O)O | 4.56% (inactive)
Cn1cnc2c(=O)[nH]c(N)nc21 | -1.83% (inactive)
Nc1ccn(C2CO[C@H](CO)O2)c(=O)n1 (stereo not given in full) | -0.576% [at 35.3 µM] (inactive)

Structure (SMILES) | activity change, negative = cytotoxicity
COCCOC(=O)CC#N | -3.57% (inactive)
CNc1ncnc2nc[nH]c12 | -0.183% (inactive)
CCN(CC)S(=O)(=O)c1ccc(C(=O)O)cc1 | 8.12% [at 35.3 µM] (inactive)
C=CC(=O)OCCCCCC | 6.62% (inactive)
CCN(CC)C(=O)c1ccc(O)c(OC)c1 | 5.5% [at 35.3 µM] (inactive)
c1ccc2cnncc2c1 | 13.8% (inactive)
COc1ccc(COC=O)cc1 | -4.08% (inactive)
CCCCCCCCN(C)CCCCCCCC | 5.16% (inactive)
CC(C)N1C(=O)c2ccccc2C1=O | 5.27% (inactive)
Fc1ccccc1-c1ccccc1 | 2.36% (inactive)
NC(N)=NS(=O)(=O)c1ccc(N)cc1 | 13.6% [at 35.3 µM] (inactive)
O=C(O)c1ccccc1-c1ccc(C(F)(F)F)cc1 | 18.7% [at 35.3 µM] (inactive)
CCCC(C)CO (stereo not given) | -2.32% (inactive)
CCC(=O)Nc1cccc(N)c1 | -3.52% (inactive)
CN(C)N=Nc1ccccc1 | -1.74% (inactive)
CC(C)(O)Cc1ccccc1 | -1.05% (inactive)
COc1cc(O)cc(O)c1 | 3.52% [at 35.3 µM] (inactive)
COc1cccc(Br)c1 | -2.1% (inactive)

system: not listed separately; test: qHTS assay to identify small molecule agonists of the TGF-beta/Smad signaling pathway (AID 1346859; active = well fitted activation curve with a large enough effect in the signal ratio in the repeat runs, not every such curve was filed as active; the % refers to the signal ratio); settings: SBE-bla HEK293T, TGF-beta/Smad beta-lactamase reporter, 5 h; series mostly up to 76.8 µM; activation: at the top concentration
How it was run: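 Read-out: fluorescence at 460 and 530 nm (405 nm excitation) after a 2 hr room-temperature incubation with beta-lactamase FRET substrate. SBE-bla HEK 293T cells had been treated with test compounds for 5 hr at 37 C.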

Structure (SMILES) | activation
COC(=O)CCCCCCCCC(=O)OC | -5.68% (inactive)
C[N+](C)(C)CC[N+]1(C)Cc2c(Cl)c(Cl)c(Cl)c(Cl)c2C1 | -0.83% [at 35.3 µM] (inactive)
COC(C(=O)O)c1ccccc1 (stereo not given) | 0.371% (inactive)
CCC(C)OC(=O)N1CCCCC1CCO (stereo not given) | -2.45% (inactive)
CC(C=O)Cc1ccc(C(C)C)cc1 (stereo not given) | -2.05% (inactive)
CC(C)CCCC(C)CCCC(C)CCCCC(C)CCCC(C)CCCC(C)C (stereo not given) | 5.09% [at 35.3 µM] (inactive)
NC(=O)CCCCC1CCSS1 (stereo not given) | -3.17% [at 35.3 µM] (inactive)
CC(C)[C@H](N)C(=O)OCCOCn1cnc2c(=O)[nH]c(N)nc21 | -0.774% [at 35.3 µM] (inactive)
c1ccc(CCCc2ccccn2)cc1 | 0.549% (inactive)
CCC(C(=O)NC(N)=O)c1ccccc1 (stereo not given) | -0.178% (inactive)
O=C1CC2(CCCC2)CC(=O)N1 | 4.86% [at 35.3 µM] (inactive)
CC(C)c1cccc(O)c1 | 1.95% (inactive)
O=C(CCOCCOCCOCCOCCC(=O)Nc1c(I)cc(I)c(C(=O)O)c1I)Nc1c(I)cc(I)c(C(=O)O)c1I | 4.21% [at 35.3 µM] (inactive)
NC(CS)C(=O)O (stereo not given) | 1.23% [at 35.3 µM] (inactive)
CCCCCCCCCCCCI | 0.636% (inactive)
Cc1ccc(N)cc1[N+](=O)[O-] | 2.61% (inactive)
CC(C)(C)OC(=O)N1C[C@@H](F)C[C@H]1C(=O)O | -1.45% (inactive)
Cn1cnc2c(=O)[nH]c(N)nc21 | 1.9% (inactive)
Nc1ccn(C2CO[C@H](CO)O2)c(=O)n1 (stereo not given in full) | 0.0701% [at 35.3 µM] (inactive)

Structure (SMILES) | activation
COCCOC(=O)CC#N | 0.059% (inactive)
CNc1ncnc2nc[nH]c12 | -2.66% (inactive)
CCN(CC)S(=O)(=O)c1ccc(C(=O)O)cc1 | -0.888% [at 35.3 µM] (inactive)
C=CC(=O)OCCCCCC | 2.5% (inactive)
CCN(CC)C(=O)c1ccc(O)c(OC)c1 | 3.49% [at 35.3 µM] (inactive)
c1ccc2cnncc2c1 | 0.836% (inactive)
COc1ccc(COC=O)cc1 | -1.53% (inactive)
CCCCCCCCN(C)CCCCCCCC | 0.611% (inactive)
CC(C)N1C(=O)c2ccccc2C1=O | 2.14% (inactive)
Fc1ccccc1-c1ccccc1 | 2.06% (inactive)
NC(N)=NS(=O)(=O)c1ccc(N)cc1 | 1.02% [at 35.3 µM] (inactive)
O=C(O)c1ccccc1-c1ccc(C(F)(F)F)cc1 | 2.27% [at 35.3 µM] (inactive)
CCCC(C)CO (stereo not given) | 1.54% (inactive)
CCC(=O)Nc1cccc(N)c1 | 0.347% (inactive)
CN(C)N=Nc1ccccc1 | 0.786% (inactive)
CC(C)(O)Cc1ccccc1 | 0.733% (inactive)
COc1cc(O)cc(O)c1 | 0.49% [at 35.3 µM] (inactive)
COc1cccc(Br)c1 | 1.22% (inactive)

target: Thyrotropin-releasing hormone receptor (Homo sapiens) (UniProt P34981); test: qHTS assay to identify small molecule antagonists of the thyrotropin-releasing hormone receptor (TRHR) signaling pathway (AID 1346877; active = well fitted inhibition curve with a large enough effect in the repeat runs, not every such curve was filed as active); settings: TRHR-HEK293, TRH-induced calcium fluorescence, antagonist mode; series mostly up to 51.3 µM; activity, negative = inhibition: at the top concentration
How it was run: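 TRHR-expressing HEK293 cells loaded with calcium dye for 2 h at 37 C; compounds pre-incubated 5 min at room temperature before TRH challenge at 1 nM final. Intracellular calcium fluorescence read kinetically for 3 min; 15 concentrations in triplicate.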

Thyrotropin-releasing hormone receptor (Homo sapiens), sequence (P34981 whole entry, looked up): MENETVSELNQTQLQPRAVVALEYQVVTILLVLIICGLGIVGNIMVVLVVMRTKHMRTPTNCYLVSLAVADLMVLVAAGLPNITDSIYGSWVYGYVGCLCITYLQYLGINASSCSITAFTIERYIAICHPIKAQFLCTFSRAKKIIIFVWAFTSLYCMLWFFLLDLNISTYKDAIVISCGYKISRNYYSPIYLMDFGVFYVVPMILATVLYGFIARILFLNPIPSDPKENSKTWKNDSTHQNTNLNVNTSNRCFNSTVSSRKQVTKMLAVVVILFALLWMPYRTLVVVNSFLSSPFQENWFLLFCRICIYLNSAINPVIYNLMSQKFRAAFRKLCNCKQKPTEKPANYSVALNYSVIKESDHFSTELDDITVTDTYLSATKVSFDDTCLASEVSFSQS

Structure (SMILES) | activity, negative = inhibition
COC(=O)CCCCCCCCC(=O)OC | 2.29% (inactive)
C[N+](C)(C)CC[N+]1(C)Cc2c(Cl)c(Cl)c(Cl)c(Cl)c2C1 | -3.56% [at 23.6 µM] (inactive)
CCC(C)OC(=O)N1CCCCC1CCO (stereo not given) | -5.84% (inactive)
CC(C=O)Cc1ccc(C(C)C)cc1 (stereo not given) | 1.98% (inactive)
NC(=O)CCCCC1CCSS1 (stereo not given) | -3.57% [at 23.6 µM] (inactive)
CC(C)[C@H](N)C(=O)OCCOCn1cnc2c(=O)[nH]c(N)nc21 | -1% [at 23.6 µM] (inactive)
c1ccc(CCCc2ccccn2)cc1 | -2.6% (inactive)
CCC(C(=O)NC(N)=O)c1ccccc1 (stereo not given) | 4.43% (inactive)
O=C1CC2(CCCC2)CC(=O)N1 | -3.08% [at 23.6 µM] (inactive)
CC(C)c1cccc(O)c1 | 0.242% (inactive)
CCCCCCCCCCCCI | 2.07% (inactive)
Cc1ccc(N)cc1[N+](=O)[O-] | 0.235% (inactive)
CC(C)(C)OC(=O)N1C[C@@H](F)C[C@H]1C(=O)O | 1.49% (inactive)
COCCOC(=O)CC#N | 3.72% (inactive)
CNc1ncnc2nc[nH]c12 | -0.45% (inactive)
CCN(CC)S(=O)(=O)c1ccc(C(=O)O)cc1 | 4.86% [at 23.6 µM] (inactive)
C=CC(=O)OCCCCCC | 1% (inactive)
CCN(CC)C(=O)c1ccc(O)c(OC)c1 | 1.09% [at 23.6 µM] (inactive)
c1ccc2cnncc2c1 | -0.826% (inactive)
COc1ccc(COC=O)cc1 | 2.38% (inactive)
O=C(O)c1ccccc1-c1ccc(C(F)(F)F)cc1 | -0.47% [at 23.6 µM] (inactive)
CCC(=O)Nc1cccc(N)c1 | 4.19% (inactive)
CN(C)N=Nc1ccccc1 | -18% (inactive)
CC(C)(O)Cc1ccccc1 | 4.89% (inactive)
COc1cc(O)cc(O)c1 | 2.43% [at 23.6 µM] (inactive)
COc1cccc(Br)c1 | 4.47% (inactive)
